HepG2 tox: counter-screen for TGF-b inhibitors: cytotoxicity in HepG2 cells; Potency, µM (top dose mostly 46.1 µM), inactives show top-dose activity change, negative = cytotoxicity, usual class: cytotoxic; HepG2 CAGA-GFP viability, ATP luminescence, 18 h; 410,000 compounds, 0.76% hits
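CellTiter-Glo luminescence gave cytotoxicity after 18 hours at 37 degrees C. The cells were HepG2 CAGA-GFP in 1% FBS DMEM, stimulated with 500 pg/mL TGF-beta after compound addition. %Activity was normalised to no-cell wells (complete cell-killing) and DMSO (no toxicity), and curves were fitted and classified.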
A549 tox: counter-screen for Nrf2 inhibitors: cytotoxicity in A549 cells; A549 ARE-Fluc cells, CellTiter-Fluor viability, 18-24 h; Potency, µM (top dose mostly 46 µM), inactives show at the highest dose activity change, negative = cytotoxicity, actives largely listed as inhibitors; 390,000 compounds, 0.16% hits; AID 504648; also: % is scaled to controls: 0 for no effect and ±100 for the full control effect
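A549 ARE-Fluc cells in 5% FBS OPTI-MEM, 5000 cells/well, rested 2 h then exposed to compounds in concentration-response for 18-24 h at 37 °C. Viability by CellTiter-Fluor fluorescence (Ex 405/Em 525) after 30 min; luciferase luminescence (BugLite, 15 min, RT) read afterwards.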
ATXN2 expr inh: ATXN2 expression inhibition; 360,000 compounds, 0.72% hits; Potency, µM (series often up to 57 µM), for inactives: at the highest dose activity change, negative = inhibition, actives largely listed as inhibitors; HEK-293 ATXN2-luciferase reporter, luminescence, 24 h; also: % is scaled to controls: 0 for no effect and ±100 for the full control effect; nearly all actives have a fitted effect of over 55% in size
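ATXN2-luciferase reporter cells (luciferase flanked by upstream and downstream ATXN2 gene portions) were treated 24 h at 37 °C with compounds at up to 57 uM. SteadyGlo luminescence gave expression; GF-AFC fluorescence gave viability.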
Nrf2 block: Nrf2 pathway inhibition; 360,000 compounds, 2.1% hits; Potency, µM (series often up to 46 µM), without a hit: at the top dose activity change, negative = inhibition, usual class: inhibitors; A549 ARE-Fluc reporter, luciferase luminescence, 18-24 h; also: % is scaled to controls: 0 for no effect and ±100 for the full control effect; nearly all actives have a fitted effect of over 60% in size
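In this cell-based qHTS, ARE-driven firefly luciferase in A549 cells reports Nrf2 activity; the luminescent signal after BugLite lysis is the measured value, with a prior CellTiter-Fluor read for cell health.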
ATXN viability: cell viability loss in ATXN counter-screen; 400,000 compounds, 0.49% hits; Potency, µM (highest dose often 56.7 µM), hits mostly cytotoxic; S2 cells (HEK-293 line with an ATXN2-luciferase reporter) viability, CellTiter-Fluor protease fluorescence, 24 h; also: nearly all actives have a fitted effect of over 40% in size
TGFb inhibitor: blocks TGF-b signaling; HepG2 CAGA-GFP TGF-b/SMAD3 reporter, GFP fluorescence, 18 h; TGF-beta stimulated, 500 pg/mL final; Potency, µM (doses to about 46.1 µM), for the others: top-dose activity, negative = inhibition, actives largely listed as inhibitors; 410,000 compounds, 1.2% hits; AID 588855; also: % is scaled to controls: 0 for no effect and ±100 for the full control effect; nearly all actives have a fitted effect of over 65% in size
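HEPG2 CAGA-GFP reporter cells (1000/well, DMEM with 1% FBS) received compounds, then recombinant TGF-beta at 500 pg/mL final for 18 hours at 37 degrees C. Per-cell GFP summed per well was normalised to unstimulated and stimulated DMSO controls before curve fitting.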
Active calls of the source: *; [ ] = another dose, or the depositor's remark. Only some compounds are listed: those with a hit (about 3.8% of all), similar ones and a draw of the others. Calls follow the shape of the dose curve; as a rule, active = well fitted curve in the direction sought with a large enough effect; inconclusive = small, poorly fitted or top-dose-only effect, or another doubt; inactive = no such curve, though single readings can be large; an effect the other way counts as inactive or inconclusive. Potency is read from the fitted curve at half-maximal effect.

How did O=C1C=CC[C@@H]2[C@H]3CCCN4CCC[C@@H](CN12)[C@@H]34 do in these assays?
ATXN2 expr inh: 1.5µM*

What do the screens show for `Cn1nc(-c2ccccc2)nc2c(=O)n(C)c(=O)nc1-2`?
HepG2 tox: 1µM*; A549 tox: 3.7µM*; Nrf2 block: 2.6µM*; TGFb inhibitor: 0.56µM*

What do the screens show for `O=C1NC(=O)N(c2ccccc2)C(=O)/C1=C/C=C/c1ccco1`?
HepG2 tox: -98%; A549 tox: inconclusive; Nrf2 block: inconclusive; ATXN viability: 18µM*; TGFb inhibitor: inconclusive

What do the screens show for `Nc1c(Br)cc2c3c(cccc13)-c1ccccc1-2`?
HepG2 tox: 16µM*; A549 tox: -2%; ATXN2 expr inh: 2%; Nrf2 block: 14%; ATXN viability: inactive; TGFb inhibitor: 63%

What do the screens show for `CNC(=O)Oc1cccc(-c2cn3cc(Cl)ccc3n2)c1`?
HepG2 tox: -29%; A549 tox: 1%; ATXN2 expr inh: -41%; Nrf2 block: inconclusive; ATXN viability: inactive; TGFb inhibitor: -28%

Results for Cc1nn(Cc2ccccc2)c(C)c1C(=O)OCC(=O)Nc1cc(S(C)(=O)=O)ccc1Cl ?
HepG2 tox: -27%; A549 tox: -10%; ATXN2 expr inh: -8%; Nrf2 block: inconclusive; ATXN viability: inactive; TGFb inhibitor: -1%

Results for CCOC(=O)C1(c2ccccc2)CCN(CCc2ccc(N)cc2)CC1 ?
ATXN2 expr inh: -4%; ATXN viability: inactive

Results for O=C1NC(=S)NC(=O)C1Cc1ccccc1 ?
HepG2 tox: -20%; A549 tox: -3%; ATXN2 expr inh: 8%; Nrf2 block: 6%; ATXN viability: inactive; TGFb inhibitor: -10%

Results for CCNC(=O)C1CCCN(C(=O)c2c(-c3ccccc3)noc2C)CC1 (stereo unspecified) ?
HepG2 tox: 6%; ATXN2 expr inh: 13%; ATXN viability: inconclusive; TGFb inhibitor: 2%

Results for Cc1sc2ncnc(SCC(=O)Nc3ccc(S(=O)(=O)N4CCOCC4)cc3)c2c1C ?
HepG2 tox: -4%; A549 tox: 1%; ATXN2 expr inh: inconclusive; Nrf2 block: inconclusive; ATXN viability: inactive; TGFb inhibitor: 3%

What do the screens show for `CCOc1ccc(-n2c(-c3cccs3)nc3ccccc3c2=O)cc1`?
HepG2 tox: -9%; A549 tox: -1%; ATXN2 expr inh: inconclusive; Nrf2 block: -23%; ATXN viability: inactive; TGFb inhibitor: 2%

How did O=C(Oc1ccc([N+](=O)[O-])cc1)N1CCN(/[N+]([O-])=N/Oc2ccc([N+](=O)[O-])cc2[N+](=O)[O-])CC1 do in these assays?
HepG2 tox: -107%; TGFb inhibitor: inconclusive

How did O=S(=O)(c1ccccc1C(F)(F)F)N1CCN(c2ncnc3sccc23)CC1 do in these assays?
HepG2 tox: -43%; A549 tox: -4%; ATXN2 expr inh: inconclusive; Nrf2 block: inconclusive; ATXN viability: inactive; TGFb inhibitor: 13µM*

Results for O=C(CCl)NN=C(c1ccccc1)c1ccccc1 ?
HepG2 tox: -1%; A549 tox: 3%; ATXN2 expr inh: 1%; Nrf2 block: inconclusive; ATXN viability: inactive; TGFb inhibitor: -3%

What do the screens show for `CSCCC(c1nnnn1-c1c(C)cccc1C)N1CCC2(CC1)C(=O)NCN2c1ccccc1` (stereo unspecified)?
HepG2 tox: -43%; ATXN2 expr inh: inconclusive; ATXN viability: inconclusive; TGFb inhibitor: 11µM*

From PubChem
